Source: PubChem (several laboratories)
In the library only some 0.67% were active in any assay of this set; here they are far more common.
Rin1 Abl inh = inhibitors of Rin1-Abl protein binding, primary screen, biochemical, TR-FRET | Tyrosine-protein kinase ABL1 (Homo sapiens) + Ras and Rab interactor 1 (Homo sapiens), … | inhibition, % at 7.35 µM | actives 0.4% (n = 360,000); in the data active = inhibition above about 5%, passing the limit was not always enough
NPR2 activator = human GC-B receptor activators, primary screen, HEK293 GC-B cells, cGMP TR-FRET, EC30 CNP; 0% at EC30 CNP, 100% saturating CNP; Atrial natriuretic peptide receptor 2 (Homo sapiens), P20594; activation, % at 10 µM; actives 0.11% (n = 370,000);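 active = activation at 10 µM reaching about 35% in either raw or pattern-adjusted values, limit read from the data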
Target sequence (P20594 whole entry, looked up): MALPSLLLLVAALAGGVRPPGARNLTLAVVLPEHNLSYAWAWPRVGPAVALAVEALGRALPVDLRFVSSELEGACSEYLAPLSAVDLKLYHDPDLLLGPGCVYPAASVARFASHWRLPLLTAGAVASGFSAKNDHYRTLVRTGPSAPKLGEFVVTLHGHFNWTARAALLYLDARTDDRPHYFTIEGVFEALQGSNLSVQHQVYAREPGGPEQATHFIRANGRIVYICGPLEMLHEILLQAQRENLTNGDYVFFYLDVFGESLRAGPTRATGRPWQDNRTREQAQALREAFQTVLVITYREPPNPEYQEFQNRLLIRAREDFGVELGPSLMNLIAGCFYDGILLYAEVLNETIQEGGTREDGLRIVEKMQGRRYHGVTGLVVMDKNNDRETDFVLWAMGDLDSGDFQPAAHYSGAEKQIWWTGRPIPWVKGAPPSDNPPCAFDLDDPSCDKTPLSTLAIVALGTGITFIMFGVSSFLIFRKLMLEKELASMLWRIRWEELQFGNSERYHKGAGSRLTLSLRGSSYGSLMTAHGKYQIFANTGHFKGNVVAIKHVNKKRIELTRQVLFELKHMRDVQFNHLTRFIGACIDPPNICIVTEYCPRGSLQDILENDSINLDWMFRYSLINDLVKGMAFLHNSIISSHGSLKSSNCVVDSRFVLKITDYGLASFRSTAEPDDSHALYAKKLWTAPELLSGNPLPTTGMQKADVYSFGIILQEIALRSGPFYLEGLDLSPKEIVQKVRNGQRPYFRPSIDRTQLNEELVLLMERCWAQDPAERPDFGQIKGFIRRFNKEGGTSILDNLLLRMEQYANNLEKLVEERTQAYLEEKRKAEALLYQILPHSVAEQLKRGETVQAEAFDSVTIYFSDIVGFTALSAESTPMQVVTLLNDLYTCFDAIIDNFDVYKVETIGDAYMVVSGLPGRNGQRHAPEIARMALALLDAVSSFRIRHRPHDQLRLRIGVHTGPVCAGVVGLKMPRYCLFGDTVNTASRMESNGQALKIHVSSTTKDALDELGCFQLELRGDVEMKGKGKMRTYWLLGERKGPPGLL
CaV13 FRET inh = Primary screen for inhibitors of IQ motif and Ca2+-dependent inactivation inhibitor domain binding in CACNA1D, Förster resonance energy transfer in living cells, …. HEK cells, CFP/YFP FRET ICDI-IQ, plate reader, 10 min; percent FRET-ratio fall versus neutral wells. inhibition, % at 12.3 µM. actives 0.098% (n = 340,000);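 active = mean replicate inhibition of at least 30% and at least 1% of replicates passing that level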;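 note: 0% = median of the neutral control wells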
GC-A act = GC-A stimulated cGMP production enhancers – HEK293 GC-A cells, cGMP TR-FRET, EC30 ANP, primary screen | Atrial natriuretic peptide receptor 1 (Homo sapiens), P16066 | 0% at EC30 ANP, 100% saturating ANP | activation, % at 10 µM | actives 0.14% (n = 370,000) | AID 1671463, 2021; in the data active = activation above about 40%
Rin1-Abl confirm = Rin1-Abl binding inhibitor retest, confirmation, biochemical, TR-FRET; shares compounds with Rin1 Abl inh; purified proteins; inhibition, % at 7.35 µM; actives 49% (n = 1,300)
GFP quencher = GFP fluorescence inhibitors and quenchers, artefact control for Rin1-Abl interaction inhibitor project, biochemical | shares compounds with Rin1 Abl inh | inhibition, % at 6.75 µM | actives 8.5% (n = 1,300) | inhibitors/quenchers counterscreen;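 note: ABL1-eGFP fusion protein alone without its partner RIN1-SBP; 0% = protein with vehicle and 100% = wells lacking protein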
Numbers without * were called inactive; / = no result shown. Cut-off read from the data, not from the text of the source, unless noted: active = inhibition above about 6.5%; inactive = the rest.

SMILES | Rin1 Abl inh | NPR2 activator | CaV13 FRET inh | GC-A act | Rin1-Abl confirm | GFP quencher
O=C(c1ccccc1)N(CCN1CCOCC1)C1(C(=O)Nc2ccccc2)CCCCC1 | 8.5* | -12 | / | 8 | -1 | 0
CCOC(=O)N(C)[C@H]1C[C@H]2c3[nH]c4c(-c5ccc6c(c5)OCO6)cccc4c3CCN2C(=O)[C@H]1[C@H](C)O | / | -7 | / | -7 | / | /
COc1ccc(S(=O)(=O)Oc2ccc3ccccc3c2)cc1 | 2 | -3 | -3 | 2 | / | /
CCOC(=O)N1CCN(CCC(=O)Nc2ccc(C)c(Br)c2)CC1 | 5.6* | 1 | -4 | 0 | 6 | -1
COCCN=c1scc(-c2ccco2)n1/N=C/c1ccc(O)c(O)c1O | 20* | 3 | 3 | -1 | 13* | 11*
Fc1ccccc1-c1n[nH]c(=S)n1N=Cc1cccc(OCc2ccccc2)c1 | / | 0 | / | -2 | / | /
CC(=O)c1cccc(-c2ccnc3c2CC(C(=O)NCc2ccccc2)O3)c1 (stereo not drawn) | -2 | 7 | -8 | 2 | / | /
Cc1[nH]n(-c2ccccc2)c(=O)c1C(c1ccc(C(=O)O)cc1)c1c(C)[nH]n(-c2ccccc2)c1=O | 17* | 9 | -5 | 1 | 0 | 2
CSc1ccc(CCNC(=O)CN2C(=O)c3cccnc3Oc3ccc(C)cc32)cc1 | 1 | -2 | -4 | -3 | / | /
Cc1ccc(-n2c(C)cc(C)c(C#N)c2=O)cc1Cl | 0 | -3 | -3 | -1 | / | /
Nn1c(SCC(=O)Nc2nccs2)nnc1-c1cc(-c2ccccc2)n[nH]1 | / | 0 | / | 0 | / | /
COC(=O)c1ccc(C2C(C#N)=C(N)Oc3cc(O)ccc32)cc1 (stereo not drawn) | -1 | -18 | -11 | -24 | / | /
Cc1ccc(CNC(=O)Cc2ccc(NC3=NC4CS(=O)(=O)CC4S3)cc2)cc1 (stereo not drawn) | 10* | 4 | -6 | 3 | 6 | 1
O=C1C(=O)N(Cc2ccc(-c3ccc(Cl)nc3)cc2)c2ccc(OC(F)(F)F)cc21 | / | -13 | / | -18 | / | /
O=C(Nc1cccc(C(F)(F)F)c1)c1cccnc1NCCO | 6.9* | 4 | 22 | 2 | 1 | 0
O=C(CCc1ccc(S(=O)(=O)N2CCOCC2)cc1)N/N=C/c1ccc(O)c(O)c1O | 13* | 2 | -4 | -2 | 11* | 9.4*
Cc1ncc(C[n+]2csc(CCO)c2C)c(N)n1 | -2 | 3 | -4 | 1 | / | /
C#CCOc1ccc(/C=C2/C(=O)N(c3cccc(C(=O)O)c3)N=C2C)cc1OC | 16* | -1 | 0 | 3 | 2 | 0
CC(NC(=O)c1ccc(F)cc1F)C1CC2CCC1C2 (stereo not drawn) | 8.1* | -3 | -5 | 4 | -1 | 0
CCOC(=O)C1=C(C)NC2=C(C(=O)CCC2)C1c1cccnc1 (stereo not drawn) | 11* | -1 | -9 | -1 | -3 | 1
COc1cccc(CN(C)C(=O)c2cc(S(=O)(=O)N3CCCC3)ccc2C)c1OC | 8.9* | 0 | -15 | -2 | 4 | -1
CN(C)c1ncnc2c1ncn2[C@H]1CN(Cc2ccc(Cl)cc2)C[C@@H](CO)O1 | 6.9* | 1 | -10 | -3 | 3 | -3
CN1C(=O)c2cc(NS(=O)(=O)c3cccc(F)c3)ccc2OC[C@@H]2O[C@H](CC(=O)O)CC[C@H]21 | / | -5 | / | -1 | / | /
O=C(C1CCCN(S(=O)(=O)c2ccc(F)cc2)C1)N1CCN(Cc2ccccc2)CC1 (stereo not drawn) | / | -7 | / | 2 | / | /
CCCCC(=O)N1CCC(NS(=O)(=O)c2ccc3c(c2)CCN3C(C)=O)CC1 | / | 11 | / | -1 | / | /
SMILES | Rin1 Abl inh | NPR2 activator | CaV13 FRET inh | GC-A act | Rin1-Abl confirm | GFP quencher
COc1cccc(NS(=O)(=O)c2ccc3c(c2)C2C=CCC2C(c2ccc(C(=O)O)cc2)N3)c1 (stereo not drawn) | 12* | -1 | -4 | -6 | 3 | 7.1*
CC(C)(C)OC(=O)/C=C/[C@H](CCCCl)Sc1ccc(C(C)(C)C)cc1 | / | 1 | / | 0 | / | /
Cc1ccccc1C(=O)N1CCC(C(=O)N2CCN(c3ncccn3)CC2)CC1 | 4 | -1 | -5 | 0 | / | /
COC(=O)[C@H](C)NC(=O)C(Cc1ccc2c(c1)OCO2)NC(C)=O (stereo partly drawn) | / | -3 | / | 3 | / | /
COc1ccc(/C=N\NC(=O)c2cc(O)c(O)c(O)c2)cc1CN1CCN(c2ccc(F)cc2)CC1 | 53* | 4 | -5 | 1 | 50* | 11*
COc1ccc(CNS(=O)(=O)/C=C/c2ccc(F)cc2CNC(=O)OC(C)(C)C)cc1 | / | -8 | / | -9 | / | /
Cc1cccc(N/N=C/c2ccc(O)c(O)c2O)c1 | 26* | 2 | -1 | -1 | 23* | 13*
COC(=O)C1CN(Cc2cn(Cc3ccc(C)cc3)nn2)CCS(=O)(=O)N1Cc1ccc(F)cc1 (stereo not drawn) | / | -3 | / | -7 | / | /
CC(C)CNc1ncnc2c1ncn2[C@H]1CN(Cc2ccc(Cl)cc2)C[C@@H](CO)O1 | 18* | -12 | -4 | -2 | 10* | -2
O=C(O)CCCCCN1C(=O)CCC1=O | 1 | 3 | / | 0 | / | /
C[C@@H]1CN([C@@H](C)CO)C(=O)CCCn2nncc2CO[C@@H]1CN(C)S(=O)(=O)c1cccc(F)c1 | 14* | 1 | -3 | 2 | -1 | 0
O=C(CN1C(=O)CCSc2ccc(S(=O)(=O)N3CCOCC3)cc21)Nc1cccc(F)c1 | 16* | 4 | -3 | 1 | 15* | 2
O=C(C1CCN(c2nnc(N3CCCC3=O)s2)CC1)N1CCN(Cc2ccc3c(c2)OCO3)CC1 | 10* | -12 | / | 7 | 5 | -1
NCCNC(=O)Cc1ccc(NC(=O)Cc2ccc(Nc3ncnc4c3ncn4[C@@H]3O[C@H](CO)[C@@H](O)[C@H]3O)cc2)cc1 | 16* | 1 | -5 | 2 | 28* | -2
O=C1N(Cc2cccnc2)C[C@@H]2C[C@@H](c3ccc4nsnc4c3)N3CCC[C@@]123 | 16* | 0 | -3 | -3 | 16* | 0
CN(Cc1ccccc1)C(=O)c1nc2ccccn2c1CN1CCc2sccc2C1 | 9.8* | -2 | -7 | -8 | -2 | -1
O=C(NNC(=O)c1cccnc1)NC1CCCCC1 | 1 | 5 | -5 | -2 | / | /
CCc1ccc(C(=O)Cc2cc3cccc(OC)c3oc2=O)cc1 | 8.5* | -1 | -8 | 3 | 1 | 0
Cc1c(N=NC2=C(O)CC(C)(C)CC2=O)c(=O)n(-c2ccccc2)n1C | 10* | -2 | -4 | 0 | 2 | 3
Cc1ccc(NC(=S)N(CCCN2CCOCC2)Cc2cccnc2)cc1C | 12* | 1 | 11 | 3 | -2 | -1
